Measured values from PubChem BioAssay (NCI).
This is part of a sample that, as a whole, favours compounds with a hit. Of some 83,000 tested, about 20% had one in any assay.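 Testing used 96-well plates and a 48-hour single-concentration exposure. Example: -40 means 40% of the starting cells died.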 Active and inactive are the calls of the source. The calls were made as follows: active = growth percent below 10; inactive = the rest.

Assays:
Assay in all cases: NCI-60 one-dose screen, 48 h (100 = growth as untreated, 0 = no growth, -100 = all killed)
Conditions in all cases: 10 µM unless noted
[1] = test system: SR leukemia
[2] = test system: RPMI-8226 leukemia
[3] = test system: OVCAR-8 ovarian
[4] = test system: OVCAR-5 ovarian
[5] = test system: OVCAR-4 ovarian
[6] = test system: SK-OV-3 ovarian
[7] = test system: OVCAR-3 ovarian
[8] = test system: HS 578T breast
[9] = test system: NCI/ADR-RES ovarian
[10] = test system: IGROV1 ovarian

Measured: growth

O=C(COc1cccc(/C=C2\Cc3ccccc3C2=O)c1)c1ccc(Cl)cc1
inactive: [1] 111% | [2] 90.2% | [3] 90.4% | [4] 103% | [5] 90.1% | [6] 130% | [7] 120% | [8] 102% | [9] 93.5%

O=CN1N=C(c2ccc(Nc3ccnc4cc(Cl)ccc34)cc2)CC1c1ccc(Cl)cc1 (configuration not stated)
active: [1] -23.3% | [2] 4.55% | [6] 4.28% | [7] -24.1% | [9] 0.514%
inactive: [3] 33.1% | [4] 41.9% | [5] 38.1% | [10] 27.3%

O=C(CSc1nnc(-c2cc(-c3ccccc3)nc3ccccc23)o1)c1ccc(Br)cc1
inactive: [1] 83.7% | [2] 109% | [3] 100% | [4] 104% | [5] 106% | [6] 112% | [10] 102% | [7] 108% | [9] 107%

N#Cc1ccccc1C#Cc1ccccc1C#Cc1ccc(OCCCCCCOc2ccc(C#Cc3ccccc3C#Cc3ccccc3C#N)cc2)cc1
inactive: [1] 113% | [2] 108% | [3] 98.7% | [4] 96% | [5] 107% | [6] 111% | [7] 126% | [9] 104%
active: [10] -19%

COc1cc(Cl)cc(-c2nn(-c3cccc(NC(=O)c4cc(C(F)(F)F)cc(C(F)(F)F)c4)c3)cc2-c2ccncc2)c1
inactive: [1] 41% | [2] 43.6% | [3] 55.4% | [4] 83% | [5] 72.1% | [6] 83.4% | [7] 25.5% | [8] 81.1% | [9] 67.8%

COc1ccc2c(c1)CC/C(=C\c1ccc(OCC(=O)Nc3nc4ccccc4s3)cc1)C2=O
inactive: [1] 68.4% | [2] 85.4% | [3] 98.3% | [4] 87.8% | [5] 102% | [6] 104% | [7] 116% | [8] 73.5% | [9] 102%

CC(=O)N1N=C(c2ccc3c(c2)OCO3)CC1c1c(C)nn(-c2ccccc2)c1N(C)Cc1ccccc1 (configuration not stated)
inactive: [1] 67% | [2] 58.8% | [3] 76.7% | [4] 97.1% | [5] 66.3% | [6] 84.2% | [10] 51.5% | [7] 79.4% | [9] 63%

CCN(CC)CCSc1ncnc2c1cnn2-c1ccc(S(N)(=O)=O)cc1
inactive: [1] 57% | [2] 98.2% | [3] 83.5% | [4] 112% | [5] 106% | [6] 108% | [10] 96.5% | [7] 84.4% | [9] 85.2%

CO[C@H]1/C=C/O[C@@]2(C)Oc3c(C)c(O)c4c(O)c(c(/C=N/N5C(C)CN(Cc6ccc(C#N)cc6)CC5C)c(O)c4c3C2=O)NC(=O)/C(C)=C\C=C\[C@H](C)[C@H](O)[C@@H](C)[C@@H](O)[C@@H](C)[C@H](OC(C)=O)[C@@H]1C (some centres not stated)
inactive: [1] 19.3% | [3] 49.7% | [4] 27.1% | [5] 39.7% | [6] 18.5% | [10] 40.6% | [9] 40.1%
active: [2] -6.25% | [7] -21.1%

C=C(CN1CCc2c([nH]c3ccccc23)C1)c1ccc(C(=O)Nc2ccon2)cc1
inactive: [1] 80.9% | [2] 78.4% | [3] 78.2% | [4] 90.2% | [5] 85.5% | [6] 61.8% | [7] 92.6% | [8] 94.4% | [9] 99.9%

c1ccc(-c2nc(Nc3nccnn3)c3ccccc3n2)cc1
inactive: [1] 91.6% | [2] 98.4% | [3] 95.3% | [4] 97.1% | [5] 122% | [6] 115% | [10] 92.2% | [7] 100% | [9] 98.8%

Cn1cc(NC(=O)Nc2cc(C(=O)O)n(C)c2)cc1C(=O)O
inactive: [1] 86.8% | [2] 125% | [3] 94.4% | [4] 107% | [5] 99.8% | [6] 112% | [7] 102% | [8] 108% | [9] 105%

O=C(COc1cccc(/C=C2\Oc3ccc4ccccc4c3C2=O)c1)c1ccc(Cl)cc1
inactive: [1] 51.6% | [2] 67.9% | [3] 80% | [4] 108% | [5] 85.3% | [6] 95.6% | [7] 93.8% | [8] 92.8% | [9] 100%

CCOC(=O)CCN(c1c(Cl)ssc1=O)C(C)C
inactive: [1] 134% | [2] 105% | [3] 97.2% | [4] 87.2% | [5] 106% | [6] 116% | [7] 128% | [8] 103% | [9] 105%

COc1ccc(CNC(=O)c2c(C)n([O-])c3cc(F)c(F)cc3[n+]2=O)cc1
inactive: [1] 37.5% | [2] 86% | [3] 88% | [4] 99.5% | [5] 116% | [6] 111% | [7] 56% | [8] 97.3% | [9] 108%

O=c1[nH]cc(Nc2cc(Cl)c3nonc3c2[N+](=O)[O-])c(=O)[nH]1
inactive: [1] 100% | [2] 96.2% | [3] 98.4% | [4] 98.1% | [5] 121% | [6] 104% | [7] 123% | [8] 47.8% | [9] 96%

COc1ccc(CNC(=O)c2c(C)n([O-])c3ccccc3[n+]2=O)cc1
inactive: [1] 97.4% | [2] 96.3% | [3] 96.5% | [4] 89.9% | [5] 97.7% | [6] 99.3% | [7] 115% | [8] 111% | [9] 54.2%

O=c1[nH]c(SCc2ccccc2)nc2nc(Nc3ccc(NC(=S)Nc4ccccc4)cc3)nc(-c3ccc(O)cc3O)c12
inactive: [1] 54.8% | [2] 96.5% | [3] 108% | [4] 87.5% | [5] 100% | [6] 91.4% | [7] 81.1% | [8] 107% | [9] 99.3%

Cc1cc2c(cc1C)[n+](Cc1ccc3ccccc3c1)cn2Cc1ccc2ccccc2c1
inactive: [9] 80.7%
active: [1] -50.6% | [2] -49.6% | [3] -79% | [4] -87.1% | [5] -76% | [6] -27% | [10] -84.9% | [7] -94.2%

O=C(COc1ccc(/C=C2\Oc3ccc4ccccc4c3C2=O)cc1)c1ccc(Cl)cc1
inactive: [1] 26.8% | [2] 62.1% | [3] 100% | [4] 113% | [5] 94.6% | [6] 104% | [7] 127% | [8] 91.7% | [9] 107%

NC(=O)NS(=O)(=O)c1ccc(N2N=C(C(F)(F)F)CC2c2cc(C(F)(F)F)cc(C(F)(F)F)c2)cc1 (configuration not stated)
active: [2] 2.36%
inactive: [1] 66.2% | [3] 79.8% | [4] 85.7% | [5] 69.7% | [6] 93% | [7] 69.7% | [8] 66.5% | [9] 77%

COc1cc(C2CC(C3C(=O)N(C)C(=O)N(C)C3=O)=NN2c2cc(Cl)cc(Cl)c2)cc(OC)c1OC (configuration not stated)
inactive: [1] 94.5% | [2] 85.7% | [3] 96.7% | [4] 108% | [5] 96% | [6] 95.6% | [10] 102% | [7] 97.2% | [9] 87.2%

Cc1ccc(OCC(=O)Nc2ccc(Oc3ccccc3)cc2)c([N+](=O)[O-])n1
inactive: [1] 82.6% | [2] 50.7% | [3] 79% | [4] 84.4% | [5] 77.4% | [6] 71.9% | [7] 88.7% | [8] 113% | [9] 43.7%

COc1ccc(NC(=O)[C@@H]2C[C@H]2c2ccccc2)c(C(N)=O)c1
inactive: [1] 77.6% | [2] 100% | [3] 99.1% | [4] 102% | [5] 107% | [6] 102% | [7] 98.9% | [8] 102% | [9] 99%

COc1ccc(C(=O)COc2ccc(/C=C3\Oc4ccc5ccccc5c4C3=O)cc2)cc1
inactive: [1] 40.2% | [2] 66.8% | [3] 90.6% | [4] 106% | [5] 88.9% | [6] 97.8% | [7] 115% | [8] 96.3% | [9] 97.4%

COc1ccc(C(=O)COc2cccc(/C=C3\CSc4ccc(Cl)cc4C3=O)c2)cc1
active: [2] -13.7%
inactive: [1] 20% | [3] 78.4% | [4] 93.5% | [5] 64.6% | [6] 94.6% | [7] 88% | [8] 91% | [9] 84.3%

O=c1[nH]c(N2CCC(Cc3ccccc3)CC2)nc2sc3c(c12)CCCC3
inactive: [1] 109% | [2] 107% | [3] 96.3% | [4] 107% | [5] 110% | [6] 101% | [10] 106% | [7] 106% | [9] 96.6%

CCCCN1c2nc3ccccc3cc2Sc2cc3ccccc3nc21
inactive: [1] 76.5% | [2] 78.4% | [3] 106% | [4] 93.6% | [5] 93.7% | [6] 112% | [7] 294% | [8] 99.8% | [9] 106%
